PubChem BioAssay AID651774 (Broad Institute, 2012)
Entries with a potency or affinity are not part of this list. Active and inactive are the calls of the source. The rule behind the calls is not given here.

Assay: HeLa cell viability loss – 24 h, dry powder, cytotoxicity control, dose response (AID 651774)

CCn1nnnc1NCc1ccccc1
outcome: inactive

Cn1nnc(NCc2ccc(C(F)(F)F)cc2)n1
outcome: inactive

O=C(Cc1ccc(-c2ccccc2)cc1)N1CCC1
outcome: inactive

O=C(Cc1ccccc1Cl)NC1CCCC1
outcome: inactive

Cc1ccccc1CC(=O)NC1CCCC1
outcome: inactive

N#Cc1ccc(CC(=O)NC2CCCC2)cc1
outcome: inactive

O=C(Cc1ccccc1OC(F)(F)F)NC1CCCC1
outcome: inactive

O=C(CCc1ccc(-c2ccccc2)cc1)NC1CCCC1
outcome: inactive

O=C(Cc1ccncc1)NC1CCCC1
outcome: inactive

O=C(Cc1ccc(-c2ccccc2)cc1)N1CCC(F)(F)CC1
outcome: inactive

CCCn1nnnc1NCc1ccc(C(C)C)cc1
outcome: inactive

O=C(Cc1ccccn1)NC1CCCC1
outcome: inactive

O=C(Cc1ccc(-c2ccccc2)cc1)NC1CCCCC1
outcome: inactive

CCN(Cc1ccc(N2CCCC2)cc1)c1nnnn1CC
outcome: inactive

CN(Cc1ccc(N2CCCC2)cc1)c1nnn(C)n1
outcome: inactive

O=C(NCc1ccc(-c2ccccc2)cc1)C1CCCC1
outcome: inactive

O=C(O)Cc1ccc(-c2ccccc2)cc1
outcome: inactive

COc1ccc(CC(=O)NC2CCCC2)cc1
outcome: inactive

CS(=O)(=O)c1cccc(CC(=O)NC2CCCC2)c1
outcome: inactive

O=C(Cc1cccnc1)NC1CCCC1
outcome: inactive

CCn1nnc(NCc2ccccc2)n1
outcome: inactive

CCC(C)NC(=O)Cc1ccc(-c2ccccc2)cc1 (stereo not drawn)
outcome: inactive

Cc1ccc2cc3c(NC(=O)c4ccco4)nn(C)c3nc2c1
outcome: inactive

CC(C)n1nnc(NCc2ccc(N3CCCC3)cc2)n1
outcome: inactive

CC(C)c1ccc(CNc2nnn(C)n2)cc1
outcome: inactive

O=C(Cc1ccc(-c2ccncc2)cc1)NC1CCCC1
outcome: inactive

Cc1ccc(CC(=O)NC2CCCC2)cc1
outcome: inactive

CN(C)C(=O)Cc1ccc(-c2ccccc2)cc1
outcome: inactive
